# An excerpt weighted towards active compounds, which were near 2.9% of everything screened.
# SNCA viab count – GF-AFC viability counterscreen for inhibitors of alpha-synuclein gene (SNCA) expression; HEK-293-SNCA-luc viability, GF-AFC fluorescence, 24 h; Potency, µM (highest dose often 57.1 µM), for inactives: top-dose activity change, negative = cytotoxicity, hits mostly cytotoxic; hit rate 0.12% among 150,000; AID 1671193, 2021;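 also: potency is read from the fitted curve at half-maximal effect; 0% = DMSO-treated cells and -100% = medium-only wells without cells; nearly all actives have a fitted effect of over 30% in size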
#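 HEK-293-SNCA-luc cells (1500/well) plated 24 h, then exposed 24 h to a dilution series; GF-AFC added 30 min at 37C, fluorescence 405/540 nm; normalised to medium-only and DMSO wells, Hill fit.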
# SNCA expr inhib – Primary qHTS assay for inhibitors of alpha-synuclein gene (SNCA) expression | hit rate 0.17% among 140,000 | AID 1671194, 2021 | Potency, µM (series often up to 57.2 µM), without a hit: top-dose activity change, negative = inhibition, usual class: inhibitors | HEK-293 SNCA-luciferase knock-in, luminescence, 24 h;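 also: potency is read from the fitted curve at half-maximal effect; plate controls were DMSO cells for no effect and cell-free wells for full effect; nearly all actives have a fitted effect of over 45% in size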
# IP6K1 inh – Primary qHTS assay for small molecule inhibitors of Inositol hexaphosphate kinase 1 (IP6K1); Inositol hexakisphosphate kinase 1 (Homo sapiens), Q92551; IP6K1 kinase, ADP-Glo luminescence, 2 h; hits give low values; activity change, % (series mostly up to about 58 µM); hit rate 0.81% among 140,000; in the data active = activity change below about -25%; also: % is scaled to controls: 0 for no effect and ±100 for the full control effect
#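 ADP-Glo luminescence measures ADP made by human IP6K1 during a 2 h RT reaction with ATP/IP6 (mix at 1.3 mM/130 uM); top library doses 57.5 and 19.1 uM final.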
# KDM5B inhibitor – Primary screen for KDM5B Histone Demethylases FDH-coupled qHTS | Lysine-specific demethylase 5B (Homo sapiens), Q9UGL1 | KDM5B demethylase, FDH-coupled NADH fluorescence (FDH is formaldehyde dehydrogenase) | Potency, µM (highest dose often 57.7 µM), actives largely listed as inhibitors | hit rate 2.6% among 220,000 | AID 1347165, 2019; also: potency is read from the fitted curve at half-maximal effect; 0% is about no effect; nearly all actives have a fitted effect of over 70% in size
#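 Compound dilutions met 200 nM (final) KDM5BΔAP for 10 min at room temperature before substrate addition. The substrate mix held 12.5 µM H3K4me3 with cofactors 25 µM α-ketoglutarate and 50 µM Fe²⁺. NADH signal gain over 30 min defined activity.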
# Starred values were filed as active, the others as inactive; i = inactive; ? = inconclusive; · = no result given; [ ] = remark or other dose. Unless noted, calls follow the shape of the dose curve; as a rule, active = well fitted curve in the direction sought with a large enough effect; inconclusive = small, poorly fitted or top-dose-only effect, or another doubt; inactive = no such curve, though single readings can be large; an effect the other way counts as inactive or inconclusive.
SMILES,SNCA viab count,SNCA expr inhib,IP6K1 inh,KDM5B inhibitor
COc1ccccc1-c1nc2nccc(-c3ccco3)n2n1,-4%,11%,-9,?
COc1ccccc1Nc1ccnc(N2CCCC(C(=O)NCCCc3ccccc3)C2)n1 (centres undefined),0%[12.5 µM],2%,10,·
O=C(NCc1ccc(F)cc1)N1CCN(Cc2ccc(C(F)(F)F)cc2)CC1,·,·,·,i
Cc1nonc1C1CCCN1c1ccc(-c2nc(COc3ccccc3)no2)cn1 (centres undefined),-7%,13%,-11,28µM*
COc1ccc(F)cc1-c1ccc(CN2CCC(NC(C)=O)C2)cc1 (centres undefined),·,·,5,·
c1cc(CN2CCc3c(sc4ncnc(N5CCCC5)c34)C2)ccn1,?,83%,-8,25µM*
O=C(NCc1nnc2cc(-c3nc(C4CC4)no3)ccn12)c1ccccc1,6%,-24%,12,i
CCCNC(=O)[C@H]1O[C@H]1C(=O)N[C@H](C(=O)N1CCC[C@@H]1C(=O)OC)C(C)CC (some centres undefined),22µM*,?,·,·
CN(C)C[C@@H]1CN(C)C[C@H]1NC(=O)c1nn(C)c2ccccc12,3%,0%,7,32µM*
O=C(NC1CCCC1)N1CCCN(c2nc3ncccc3o2)CC1,-2%[87.6 µM],35%[87.6 µM],0,28µM*
COc1cc(C#N)ccc1OCc1ccccc1Cl,·,·,·,i
CN(C)CCCNc1nc(-c2ccccc2)nc2ccccc12,·,·,·,i
COc1ccc(-c2cc3c(=O)n(CCNC(=O)Cc4ccc(C)cc4)ccn3n2)cc1,-17%,1%,8,20µM*
O=C(NC1CCCCCC1)C1CC(=O)N(c2n[nH]c3cccc(F)c23)C1 (centres undefined),7%,-20%,-6,32µM*
C#CCn1c(=O)n(-c2cccc(Cl)c2C)c(=O)c2c3c(sc21)CN(C(C)=O)CC3,-25%,4µM*,6,i
COc1cc(NC(=O)c2cn(C3CCCC3)c(=O)c3c2c2ccccc2n3C)cc(OC)c1OC,-2%,23%,0,i
COCc1nc(-c2ccc(OC3CN(C(=O)c4ccc(OC)cc4)C3)cc2)no1,-10%,?,19,i
NS(=O)(=O)c1ccc(CNc2nccc(-c3cccnc3)n2)cc1,-5%,?,-6,32µM*
CC1CCC(NC(=O)CSCc2coc(-c3ccc(Cl)cc3)n2)CC1 (centres undefined),·,·,·,i
O=C(COC(=O)C1(c2ccc(F)cc2)CCCC1)Nc1cc([N+](=O)[O-])ccc1F,·,·,·,i
COc1cc(C)c2c(c1C)C[C@H]([C@H](C)C(=O)O)CC2,25%[87.6 µM],-13%[87.6 µM],7,i
Cc1ccc(-c2cccc(COc3cnc4c(ccn4CC(=O)O)c3)c2)cc1,2%[87.6 µM],-1%[87.6 µM],-13,35µM*
Cc1cccc(NS(=O)(=O)c2nnc(NC(=O)c3cccc(C)c3)s2)c1,2%,9%,4,i
CN1CCN(c2nccc3c(=O)cc(N(C)C4CCOCC4)oc23)CC1,9%[87.6 µM],5%[87.6 µM],-18,40µM*
C=CCNC(=O)c1cnn2ncccc12,1%[87.6 µM],101%[87.6 µM],9,32µM*
SMILES,SNCA viab count,SNCA expr inhib,IP6K1 inh,KDM5B inhibitor
O=C(c1noc(-c2ccc(F)cc2)n1)N1CCN(c2ccccc2F)CC1,1%,?,1,32µM*
Cn1cccc1CN1CCC2(COc3ccccc3C(=O)N2)C1 (centres undefined),-4%[87.6 µM],-16%[87.6 µM],6,?
CCN1CCc2c(sc(NC(=O)Nc3ccc(Cl)cc3)c2C(N)=O)C1,·,·,·,i
CC(C)CNC(=O)C1(CCO)CCN(c2ncccn2)C1 (centres undefined),-14%,-4%,7,25µM*
O=C(NCCc1cnc[nH]1)c1ccc2nc(-c3ccc(F)cc3)cn2c1,-12%,47%,10,32µM*
O=C(c1cc(-c2ccccc2)n[nH]1)N1CCc2c(nc3cc[nH]n3c2=O)C1,11%,1%,9,22µM*
C=CCCC(=O)NC1CCN(Cc2cccc(C(F)(F)F)c2)CC1,·,·,·,i
O=C(c1ccc(Cl)cc1)N1CC2(CCCN2CC2CCCCC2)Cc2ccccc21 (centres undefined),3%,-6%,3,56µM*
Cc1nc2c(C(=O)O)cnn2c(C)c1Cc1ccccc1,-8%,16%,8,?
CC(C)CCNC(=O)c1ccc(-c2nnc3ccc(NC(=O)C4CCC4)cn23)cc1,-14%,6%,-7,?
COC[C@@H]1CN(c2cnccn2)C[C@H]1C(=O)NCc1ccco1,16%,-18%,12,25µM*
N#Cc1cccnc1-c1ccc(C(=O)N2CCC(NC(=O)c3ccccc3F)CC2)cc1,7%[12.5 µM],-6%,-4,·
COc1ccccc1-c1ccc(CN2CCC(NC(=O)c3ccccc3)C2)cc1 (centres undefined),·,·,8,·
COc1nccnc1NC1CCN(C(=O)Cc2ccsc2)CC1,-16%,-3%,-2,32µM*
Fc1cc(F)cc(CNc2ncncc2-c2nc(-c3ccccc3)no2)c1,8%,-10%,2,?
COC(=O)CNC(=O)C1CCCN1Cc1cccc(-c2ccc(C)c(Cl)c2)c1 (centres undefined),·,·,2,·
COc1cccc(CNC(=O)c2nc3sccn3c2-c2cccc(C(F)(F)F)c2)c1,-15%,-13%,19,·
COCCNC(=O)c1cc(Br)cn2ccnc12,5%[87.6 µM],21%[87.6 µM],-5,40µM*
O=c1c2cc(-c3ccc(F)cc3)nn2ccn1CC(O)c1ccc(F)cc1 (centres undefined),7%,-13%,0,20µM*
CCc1noc(CC2CCOC3(CCN(S(=O)(=O)c4ccc(C(C)C)cc4)CC3)C2)n1 (centres undefined),-7%,-6%,-1,i
COC(=O)CNC(=O)c1cc(Br)cn2ccnc12,4%[87.6 µM],4%[87.6 µM],-8,32µM*
Cc1ccc(-n2ccc(=O)c(C(=O)Nc3cc(C(F)(F)F)ccc3Cl)n2)cc1,·,·,·,i
CC(=O)N1CCc2c(c3ccccc3n2C)C1,3%,1%,3,25µM*
Cc1ccc(NC(=O)c2cc3c(N4CCSCC4)nc(C)cn3n2)c(F)c1,9%,-10%,9,28µM*
O=C(NCc1nnc2cc(-c3nc(C4CC4)no3)ccn12)c1ccoc1,?,-14%,0,32µM*
COc1ccccc1CNC(=O)[C@@H]1Cc2cn(C)c3cccc(c23)[C@H](CC(C)C)N1,?,?,-5,35µM*
CCCS(=O)(=O)Nc1ccc2n(c1=O)C[C@H]1C[C@@H]2CN(C(=O)c2ccc(-c3ccccc3)cc2)C1,1%,38%,-10,20µM*

# Compound activity: PubChem, National Center for Advancing Translational Sciences (NCATS)
